According to PubChem BioAssay:
Values without a mark were called inactive. No rule for the calls is given here.

Each molecule was assayed against Pantothenate synthetase (Mycobacterium tuberculosis (strain ATCC 25618 / H37Rv)) (UniProt P9WIL5) (assay: Recombinant Mtb pantothenate synthetase (PanC) inhibitors, coupled enzyme, confirmatory (AID 375;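 also: 0% = full reaction with vehicle and 100% = no enzyme background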)). Conditions: coupled enzyme assay; at 10 µM, active compounds read high.
Sequence of Pantothenate synthetase (Mycobacterium tuberculosis (strain ATCC 25618 / H37Rv)) (P9WIL5 whole entry, looked up): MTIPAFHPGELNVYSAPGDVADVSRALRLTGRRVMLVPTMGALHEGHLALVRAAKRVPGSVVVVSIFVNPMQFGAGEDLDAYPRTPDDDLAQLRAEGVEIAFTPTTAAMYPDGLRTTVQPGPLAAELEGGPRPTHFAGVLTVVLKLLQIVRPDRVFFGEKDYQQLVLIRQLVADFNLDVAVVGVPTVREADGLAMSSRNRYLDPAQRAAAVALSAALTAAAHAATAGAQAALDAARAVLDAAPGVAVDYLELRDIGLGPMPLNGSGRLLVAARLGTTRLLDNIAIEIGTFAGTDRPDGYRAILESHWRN

SMILES | inhibition
COc1ccc(CNC(=O)c2ccc(CN3CCOCC3)cc2)cc1 | 8%
CCOc1nc(SCCOc2ccccc2)nc(N(C)C)n1 | 4%
COc1cccc(NS(=O)(=O)c2ccc3[nH]cc(C(=O)NC4CC4)c(=O)c3c2)c1 | 2%
COc1cc2c(cc1OC)C(c1ccccc1O)N(C1CC(=O)N(c3ccccc3)C1=O)CC2 (configuration not stated) | 0%
COc1ccc(CN(C(=O)CNC(=O)c2ccco2)C(C(=O)NC2CCCC2)c2ccco2)cc1 (configuration not stated) | 5%
O=C(Cn1cnc2ccccc2c1=O)NCCC(=O)N1CCN(Cc2ccccc2)CC1 | 0%
Cc1cccn2c(=O)c3cc(C#N)c(=NC(=O)c4cccnc4)n(CC4CCCO4)c3nc12 (configuration not stated) | 0%
Cc1cc(C)n(CC(=O)O)n1 | 0%
CCOC(=O)c1cc2c(=O)n3cccc(C)c3nc2n(Cc2ccco2)c1=NC(=O)c1cccnc1 | 0%
Cn1c(=O)c(=O)n(C)c2cc(S(=O)(=O)CCC(=O)N3CCOCC3)ccc21 | 0%
O=C(CN1CCC(n2nnc3ccccc32)CC1)Nc1ccc2c(c1)CCC2 | 0%
CCOC(=O)c1c(C)oc2ccc(O)c(CN3CCCCC3)c12 | 12%
COC(=O)c1cc(OC)c(OC)cc1NC(=O)CCC1CCCC1 | 0%
COCC(=O)N(Cc1ccccc1)c1ccccn1 | 4%
NS(=O)(=O)c1cc2c(cc1C(F)(F)F)NCNS2(=O)=O | 2%
CC1CN(S(=O)(=O)c2ccc(Cl)c(C(F)(F)F)c2)CC(C)O1 (configuration not stated) | 0%
CCc1nc2sc3ccccc3c(=O)c2c(=O)n1Cc1ccco1 | 0%
COC(=O)CCc1c(C)c(C#N)c2nc3ccccc3n2c1N1CCCC1 | 0%
CCc1cc(=O)n2[nH]c(C)c(-c3ccccc3OC)c2n1 | 4%
C[C@H](NC(=O)OC(C)(C)C)C(=O)NCC1CCC(C(=O)O)CC1 (some centres not stated) | 0%
CCc1nc2scc(-c3ccccc3)c2c(=O)n1N | 5%
CC(NC(=O)Nc1ccccc1)C(c1cccs1)N1CCOCC1 (configuration not stated) | 0%
